We go through 40 compounds from PubChem BioAssay (NCI).

Each structure is given as a SMILES string. The panel holds about 83,000 compounds, 20% with a hit somewhere; the sample as a whole holds those more often.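 48-hour exposure, single concentration, 96-well plates; percent growth endpoint where 0 means no net growth. Active: below 10.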 Values without a mark were called inactive. Activity calls are given as the source filed them.

The assay relates to HOP-62 NSCLC. Briefly: NCI-60 one-dose screen, 48 h (100 = growth as untreated, 0 = no growth, -100 = all killed). Particulars: 10 µM unless noted. Here is the method: Growth inhibition of the HOP-62 human Non-Small Cell Lung tumor cell line is measured as a screen for anti-cancer activity. Cells are grown in 96 well plates and exposed to the test compound for 48 hours. Compounds are tested at a single concentration, which is 10^-5 M for most compounds. The reported endpoint is percent growth (GI% or GIPRCNT), where numbers from 0 - 100% represent growth inhibition, and numbers from -100% - 0 represent cell death. For example, a value of 40 represents 60% growth inhibition. A value of 0 means no net growth occurred over the course of the experiment. A value of -40 indicates 40% of cells at the beginning of the experiment died by the end of the experiment. A value of -100 means all cells are dead at the end of the experiment.
NCI-60 Human Tumor Cell Lines Screen was performed using the standard one-dose NCI protocol, which is described in more detail at https://dtp.cancer.gov/discovery_development/nci-60/default.htm.
Compounds with GIPRCNT values below 10 were considered active. Activity score was based on GIPRCNT using the following formula: […]
Score is 0 for GIPRCNT values of 100 or above, 50 for GIPRCNT values of 0, and 100 for GIPRCNT values of -100.
Turning to `OCc1cnccc1NC12CC3CC(CC(C3)C1)C2`, the growth was 101%. Consider `COc1ccccc1NC(=O)COc1ccc(/C=C2/Oc3cc4occc4c(OC)c3C2=O)cc1OC`, for which the growth is 101%. As for `Nc1nc(Nc2ccc(OCc3cccc(F)c3)cc2)c2c(n1)[nH]c1ccc(O)cc12`, the growth was -17% (active). On to `CCOC(=O)C1CN(Cc2ccccc2)C(=O)C1=O` (stereo not given), for which the growth was 98.8%. Regarding `O=C(Cn1c2ccccc2c2ccncc21)N/N=C\c1ccc2ccccc2c1`, the growth was 19.8%. Take `Nc1ncnc2c1ncn2C1OC(COC(c2ccccc2)(c2ccccc2)c2ccccc2)C(O)C1O` (stereo not given): the growth was 95.2%. Under `COc1cc(Nc2ncccc2C(=O)Nc2nc3ccc(F)cc3s2)cc(OC)c1OC` stands 40.9%; under `Nc1ncc(-c2ccc3ncnc(Nc4cncc(Cl)c4)c3c2)cn1`, 65.6%. As to `O=C(Nc1ccc(-n2ccc3c(NC(=O)c4ccccc4)ncnc32)cc1)c1ccc(Cl)c(C(F)(F)F)c1`, the growth is 45.6%.

With `COc1ccc(C[C@H](N)C(=O)N[C@@H]2[C@@H](CO)OC(n3cnc4c(N(C)C)ncnc43)[C@@H]2O)cc1` (stereo not given in full), the growth is -57.8% (active). Under `O=C1c2ccccc2OC=C(c2ccccc2)N1CCCCNc1ccc(F)cc1` stands 85.1%. With `[2H]c1nc(Nc2ncc(F)c(-c3cc(F)c4nc(C)n(C(C)C)c4c3)n2)c([2H])c([2H])c1CN1CCN(CC)CC1`, the growth was 51.2%. In the case of `O=C(NCCNc1nccc(-c2c(-c3cccc(O)c3)nc3sccn23)n1)c1cc(N2CCOCC2)cc(C(F)(F)F)c1` it was 136%; in that of `CC(C)(C)OC(=O)N1CCN(CCn2cc(C(F)(F)F)c3c(Cl)ncnc32)CC1`, 88.6%; in that of `S=C=NP1(N=C=S)=NP(N=C=S)(N=C=S)=NP(N=C=S)(N=C=S)=NP(N=C=S)(N=C=S)=N1` (stereo not given), 85.4%. For the compound `COc1ccc(Cl)cc1NC(=O)c1cc2c([nH]1)-c1nc(N)sc1CCC2`, the growth was 102%.

As to `COc1cc2c(cc1OC)-c1c(oc3c4c(ccc3c1=O)OC(C)(C)C=C4)CO2`, the growth was 59.6%. In the case of `O=C(CNc1cccnc1)Nc1ccc(C(=O)/C=C/c2ccc(Cl)cc2)cc1` it was 107%. Under `C=C1C(=O)O[C@H]2[C@H]1CC/C(C(=O)NCCOCCOCC(=O)Nc1ccc(OC)c(C(N)=O)c1O)=C\CC[C@@]1(C)O[C@@H]21` stands 91.8%; under `CC(CCC(=O)O)[C@H]1CCC2C3C(=O)C[C@@H]4CC(=O)CC[C@]4(C)C3CC(=O)[C@@]21C` (stereo not given in full), 112%; under `Cc1cn([C@]2(CF)O[C@H](CO)C2C)c(=O)[nH]c1=O` (stereo not given in full), 62.8%. Turning to `Cc1ccccc1C[P+](c1ccccc1)(c1ccccc1)c1ccccc1`, the growth is 32.4%.

As for `Nc1n[nH]c2cccc(C#Cc3cccc(NC(=O)c4cccc(C(F)(F)F)c4)c3)c12`, the growth was 28.3%.

In the case of `CC[C@@]1(O)C(=O)OCc2c1cc1n(c2=O)Cc2c-1nc1ccccc1c2/C=N/OC(C)(C)C`, the growth is -24.1% (active).

`O=C(c1cc(-c2ccc(Cl)cc2)nc2ccccc12)N1N=C(c2ccccc2)CC1c1cc(-c2ccccc2)nn1-c1ccccc1` (stereo not given): the growth is 74%.

For the compound `O=C(O)c1ccc(-c2nn(-c3ccc(C(=O)O)cc3)cc2/C=N/Nc2c(F)c(F)cc(F)c2F)cc1`, the growth is 99%. Under `N#Cc1c(N)nc(Cl)c(C#N)c1C(=O)c1ccccc1` stands 69.4%. In the case of `CCN(CC)CCNC(=O)c1c(C)[nH]c(/C=C2\C(=O)Nc3cc(NC(=O)NC(=O)c4ccc(OC)cc4F)ccc32)c1C`, the growth was 109%. In the case of `CCC(N)(C(=O)O)c1ccc(F)cc1` (stereo not given) it was 104%; in that of `CCCCC(=O)Nc1nc2ccc(SCCC)cc2s1`, 51.8%.

On to `COc1ccc(OC)c(NCC(=O)n2nc(/C=C\c3ccc(O)c(OC)c3)cc2/C=C\c2ccc(O)c(OC)c2)c1`, for which the growth is 11.8%. In the case of `CC1(C)N=C(N)N=C(N)N1c1cccc(CCCCc2ccccc2)c1` it was -23.5% (active); in that of `CCCCCCCCN(CCCCCCCC)CC(O)c1cc(-c2ccccc2)nc2ccc(OC)cc12` (stereo not given), 95.4%. `Nc1c(C(=O)O)[nH]c(=O)[nH]c1=O`: the growth was 108%. `CC(=O)Nc1ccc(OC(=O)c2ccccc2O)cc1`: the growth is 99.8%. Turning to `Cc1ccn2cc(Cc3cc(=O)oc4c3ccc3ccccc34)c(=O)nc2c1`, the growth was 91.7%. With `Clc1ccc2c(NCCNc3nc(Cl)nc4ccccc34)ccnc2c1`, the growth was -68.6% (active).

Consider `O=C(NCCNc1nccc(-c2c(-c3cccc(O)c3)nc3sccn23)n1)c1ccccc1`, for which the growth was 119%. Under `COC(=O)c1ccc2c(c1)Oc1ccc(Cl)cc1-c1cc(C)nn1-2` stands 37.6%. As to `CCOC(=O)C1=C(N)Oc2cc(OC)ccc2C1c1ccc(F)c(F)c1` (stereo not given), the growth is 37.7%.
